Reference: PubChem BioAssay (NCI)
About 83,000 compounds went through this panel and 20% of them were active in at least one assay; those are over-represented in the sample as a whole.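 A percent growth of 40 corresponds to 60% growth inhibition; 0 means no net growth; -100 means all cells died. Active threshold: below 10.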 Activity calls are given as the source filed them.

test system: KM12 colon; experiment: NCI-60 one-dose screen, 48 h (100 = growth as untreated, 0 = no growth, -100 = all killed); details: 10 µM

Q: With `COc1ccc2nc(Cl)c(Cn3nnc(Cc4ccccc4)n3)cc2c1` as the compound, how does the growth read?
A: The growth was 36.5% (inactive).

Q: `C=C/C(C)=C/C[C@]1(C)[C@H](C)[C@@H](OC(=O)CCC)[C@H](O)[C@@]23C(=C[C@H](OC)C[C@@H]12)[C@@H](OC(=O)CCC)O[C@H]3OC(C)=O` was tested. Which growth did it give?
A: Its growth is 8.41% (active).

Q: Which growth does the source give for `COc1ccc(-c2cc(-c3cc(OC)ccc3OC)nc(N)c2C#N)cc1` here?
A: The growth was 71.7% (inactive).

Q: Which growth does the source give for `COc1ccc(-c2nn(-c3cccc(Cl)c3)cc2-c2cc(-c3ccccc3)nc(N)n2)cc1` here?
A: The growth was 31.8% (inactive).

Q: For `COc1ccccc1-n1c(-c2sc(NC(C)=O)nc2C)n[nH]c1=S`, which growth is on record?
A: Its growth is 108% (inactive).

Q: Which growth does the source give for `COc1cc2c3c(n(C4CCN(C)CC4)c(=O)c2cc1OC)-c1cc2c(cc1C3=O)OCO2` here?
A: The growth was 75.9% (inactive).

Q: How did the growth turn out when `COc1cc(-c2ccc[nH]2)[nH]c1/C=C1\N=C(C)C(C(=O)NC(C)C)=C1C` was run?
A: The growth was 19.3% (inactive).

Q: How did the growth turn out when `COc1ccc(-c2nn(-c3cccc(Cl)c3)cc2C=C(C#N)C#N)cc1` was run?
A: Its growth is 4.48% (active).

Q: With `Fc1ccc2[nH]cc(-c3nc(-c4ccsc4)cs3)c2c1` as the compound, how does the growth read?
A: Its growth is 101% (inactive).

Q: For `CCn1c2ccc(O)cc2c2c(C)c3c[n+](C)ccc3c(C)c21`, which growth is on record?
A: The growth was 21.5% (inactive).

Q: For `CC[C@H]1OC(=O)[C@H](C)[C@@H](O[C@H]2C[C@@](C)(OC)[C@@H](O)[C@H](C)O2)[C@H](C)[C@@H](O[C@@H]2O[C@H](C)C[C@H](N(C)C)[C@H]2O)[C@](C)(OC)C/C(C)=C2/O[C@@]1(C)C=C2C`, which growth is on record?
A: Its growth is 18.2% (inactive).

Q: How did the growth turn out when `N#Cc1c(-c2ccc(Cl)cc2)cc(-c2cc(O)ccc2O)nc1N` was run?
A: Its growth is 27.2% (inactive).
